CASP6 VEID inh: inhibitors of human caspase-6. inhibition, % at 12.5 µM. hit rate 0.53% among 350,000. P55212. purified caspase-6, Z-VEID-R110 cleavage fluorescence;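 active = mean inhibition across replicates at least about 35%, with every replicate also reaching that limit, limit read from the data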
UHRF1 binding: UHRF1 methyl-DNA binding inhibition. hit rate 0.75% among 370,000. Q96T88. AID 687016. inhibition, % at 4.4 µM. UHRF1 binding to methylated oligo, TR-FRET; in the data active = inhibition above about 21%;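 note: UHRF1 SRA domain binding a hemimethylated CpG hairpin DNA probe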
MBD2 DNA inh: blocks human MBD2 binding to methylated DNA; AID 686964; hit rate 0.31% among 370,000; Q9UBB5; TR-FRET, MBD2 binding to methylated oligonucleotide; inhibition, % at 4.4 µM; in the data active = inhibition above about 13%
Target sequence (Q9UBB5 whole entry, looked up): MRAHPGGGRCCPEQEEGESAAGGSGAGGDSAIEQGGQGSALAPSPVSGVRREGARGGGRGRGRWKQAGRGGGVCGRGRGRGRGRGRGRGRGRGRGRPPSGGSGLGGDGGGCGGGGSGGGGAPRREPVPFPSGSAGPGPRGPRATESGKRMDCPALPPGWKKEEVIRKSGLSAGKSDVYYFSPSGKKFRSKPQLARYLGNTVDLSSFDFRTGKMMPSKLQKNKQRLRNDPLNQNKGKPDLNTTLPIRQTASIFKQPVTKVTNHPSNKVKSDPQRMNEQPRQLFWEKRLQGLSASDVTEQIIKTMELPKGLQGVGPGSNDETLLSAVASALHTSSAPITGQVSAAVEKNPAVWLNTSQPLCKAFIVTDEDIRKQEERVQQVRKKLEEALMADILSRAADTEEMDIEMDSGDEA
LEDGF integ inh: blocks HIV-1 LEDGF/p75-dependent DNA integration; TR-FRET IN-LEDGF/p75 DNA integration, Eu/Cy5; inhibition, % at 3.7 µM; hit rate 0.64% among 370,000;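 active = inhibition above the screen-wide mean plus 3 SD, cut at about 13% in these data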;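 note: signal is the Cy5 over europium emission ratio at 671 and 618 nm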
Numbers stand for hits; – = inactive; · = no result given. A selection: hits, their analogues and other compounds. The true share with any hit is near 1.4%.

SMILES	CASP6 VEID inh	UHRF1 binding	MBD2 DNA inh	LEDGF integ inh
CN(C)C(=O)C[C@H]1CC[C@H]2[C@H](COc3ccc(NC(=O)C4CCOCC4)cc3C(=O)N2C)O1	–	·	·	·
CCOC1=C2CN(S(=O)(=O)c3ccc(C)cc3)[C@H](c3ccccc3)C[C@@H]2N(S(C)(=O)=O)[C@H](c2ccccc2)C1	–	28	–	–
CCC(C)(C)NC(=O)C(c1ccc(C)cc1)N(CC1CCCO1)C(=O)CCC(=O)Nc1ccccn1 (configuration not stated)	–	32.9	–	–
Cc1cnc(C(=O)OCC(=O)N2CCC(C)CC2)cn1	–	–	–	–
CCOc1ccc2[nH]c3c(NCCc4ccc(OC)c(OC)c4)ncnc3c2c1	–	45	–	–
O=C(COC(=O)c1ccc([N+](=O)[O-])o1)NC1CCCC1	–	–	–	–
Cc1ccc(C(=O)Nc2nc(-c3cc(Cl)sc3Cl)cs2)cc1	·	23.1	–	–
COC(=O)[C@]1(C)N[C@H](CN(C)S(=O)(=O)c2ccc(F)cc2)[C@@H]2C(=O)N(Cc3ccccc3)C(=O)[C@@H]21	–	–	–	–
Cc1ccc(C)c(/C=C(\C(=O)O)c2ccc(S(=O)(=O)N3CCCCC3)s2)c1	37.4	–	–	–
O=C(Nc1cccc(F)c1)N1CCCCN2[C@@H](CO)[C@@H](c3ccc(C#Cc4cccnc4)cc3)[C@@H]2C1	–	·	·	·
C[C@@H]1CN([C@@H](C)CO)C(=O)Cc2cc(NS(=O)(=O)c3ccc(Cl)cc3)ccc2O[C@@H]1CN(C)S(=O)(=O)c1ccc(Cl)cc1	–	·	·	·
Cc1ccc(S(=O)(=O)N(C)C[C@@H]2OCCCC[C@@H](C)Oc3ccc(NC(=O)CCC(F)(F)F)cc3C(=O)N([C@@H](C)CO)C[C@@H]2C)cc1	–	·	·	·
CNC(=O)c1ccc(OCc2ccccc2)c(OC)c1	·	–	–	–
CSc1ccccc1NC(=O)COC(=O)/C=C/c1ccco1	41	·	·	·
O=C(COC(=O)c1ccc([N+](=O)[O-])o1)NC1CCS(=O)(=O)C1 (configuration not stated)	48.6	–	–	–
O=S(c1ccccc1O)S(=O)c1ccccc1O (configuration not stated)	62.4	–	–	–
CCOc1ccc(CCNC(=O)CCS(=O)(=O)c2ccc(OC)cc2)cc1OCC	38	–	–	–
O=c1[nH]c(Nc2ccccc2)cc2ccccc12	·	–	–	37
CC(=O)Nc1ccc(C(=O)CSc2nnnn2C)cc1	–	–	–	–
COc1cccc(C2C(C(=O)Nc3ccccc3)=C(C)N=c3s/c(=C/c4ccc(OCC(=O)O)cc4)c(=O)n32)c1 (configuration not stated)	·	–	–	–
CCN(CC)CCN(CC)Cc1ccccc1Br	56.2	–	–	–
Cc1ccc(SCCNC(=O)/C=C/c2ccc(Cl)cc2)cc1	·	–	–	–
C[C@H]1CCCCO[C@H](CN(C)CC2CC2)[C@@H](C)CN([C@@H](C)CO)C(=O)c2cc(NS(=O)(=O)c3ccccc3)ccc2O1	–	·	·	·
Cc1ccc(SCCNC(=O)/C=C/c2ccccc2Cl)cc1	–	27	–	–
Cc1nn(-c2cccc(Cl)c2)c2nc(C(F)(F)F)[nH]c(=O)c12	–	–	–	–
SMILES	CASP6 VEID inh	UHRF1 binding	MBD2 DNA inh	LEDGF integ inh
Cc1ccc(NC(=O)CSc2nnc(Cn3cnc4ccccc43)o2)cc1	·	21	–	–
Cc1cnc(C(=O)OCC(=O)NC2CCCCCC2)cn1	–	22	–	–
CS(=O)(=O)N(CC(=O)N1CCCCCC1)c1ccc(Cl)cc1	–	29	–	–
COc1cccc(C(=O)N2CCC2(C)C(=O)NC(C)C)c1 (configuration not stated)	–	–	–	–
COC(=O)/C=c1/s/c(=C(/C#N)C(=O)N2CCOCC2)n(-c2ccccc2)c1=O	·	79.8	–	–
Cc1noc(C)c1S(=O)(=O)N(C)C[C@H]1Oc2ccc(NS(=O)(=O)c3ccc(F)cc3)cc2CC(=O)N([C@@H](C)CO)C[C@@H]1C	–	·	·	·
CCCCC(=O)/C=C/n1c(=S)oc2ccccc21	–	23	–	–
COc1ccc(Br)cc1/C=C(\C(=O)O)c1ccc(S(=O)(=O)N2CCCCC2)s1	36.9	–	–	–
CC1CN(S(=O)(=O)c2ccc(C(=O)Nc3ccc(S(=O)(=O)Nc4ncccn4)cc3)cc2)CC(C)O1 (configuration not stated)	–	36	–	–
O=C(NC(=O)c1csnn1)Nc1ccccc1Cl	61	–	–	–
CC1CCCCC1NC(=O)COC(=O)c1ccc([N+](=O)[O-])o1 (configuration not stated)	48.1	–	–	–
O=C(COC(=O)/C=C/c1ccco1)NCc1ccco1	60	–	–	–
O=C1OC(c2cc(Br)c(O)c(Br)c2)c2ccccc21 (configuration not stated)	–	–	–	–
CS(=O)(=O)N1CC2(C1)[C@@H](c1ccccc1)[C@@H](CO)N2CCC(F)(F)F	–	·	·	·
Cc1cccc(NC(=O)CCS(=O)(=O)c2cccc3nonc23)c1C	–	27	–	–
N[C@@H](Cc1cc(I)c(O)c(I)c1)C(=O)O	44.0	–	–	–
COc1ccc(C(c2c(NC(=O)c3ccco3)sc(C)c2C)N2CCOCC2)cc1 (configuration not stated)	55	–	–	–
Cc1onc(-c2c(F)cccc2Cl)c1-c1nnc(-c2cccc3ccccc23)o1	–	–	–	–
CC1CN(S(=O)(=O)c2cccc(C(=O)NCc3ccccn3)c2)CC(C)O1 (configuration not stated)	–	28	–	–
CNC[C@H]1Oc2c(NC(=O)C3CC3)cccc2C(=O)N([C@H](C)CO)C[C@H]1C	–	·	·	·
CCN(C1CCCCC1)S(=O)(=O)c1ccc(OC)c(C)c1	·	24	–	–
N=C(N)SCc1ncccc1O	43	·	·	·
COc1ccc2c3c(n(C)c2c1)[C@H](CO)N(S(C)(=O)=O)CC31CCN(C(=O)C2CC2)CC1	–	·	·	·
O=C(COc1cccnc1[N+](=O)[O-])NC1CCS(=O)(=O)C1 (configuration not stated)	·	26.5	–	–
O=C(Nc1ccccc1C(F)(F)F)NC1(C(=O)N2CCOCC2)CCCCC1	86	34	16	25
SMILES	CASP6 VEID inh	UHRF1 binding	MBD2 DNA inh	LEDGF integ inh
Nc1ccc2c(c1)C(=O)Cc1ccccc1S2	–	49.4	–	–
Cc1noc(C)c1S(=O)(=O)Nc1ccc2c(c1)CC(=O)N([C@H](C)CO)C[C@@H](C)[C@H](CN(C)Cc1ccc(C(=O)O)cc1)O2	–	·	·	·
COc1ccccc1C#Cc1ccc([C@H]2[C@@H](CO)N(C(=O)C3CCCCC3)[C@H]2C#N)cc1	–	·	·	·
O=c1[nH]c(C2CCN(S(=O)(=O)c3ccc4c(c3)OCCO4)CC2)nc2c1nnn2Cc1ccc(F)cc1	–	27.1	–	–
CC1CCCC(NC(=O)COC(=O)c2ccc([N+](=O)[O-])o2)C1C (configuration not stated)	–	–	–	–
O=C1c2cccnc2C(=O)N1CO	·	–	–	–
CN(Cc1ccccc1)C(=O)c1[nH]cnc1C(=O)Nc1ccccc1	–	–	–	–
COc1cc2c(cc1OC)C(C)N(C(=O)C1=NN(c3cccc(C)c3)C(=O)CC1)CC2 (configuration not stated)	–	22	–	–
C[C@@H](O)C#Cc1ccc2c(c1)O[C@H](CN(C)C(=O)C1CCC1)[C@@H](C)CN([C@@H](C)CO)S2(=O)=O	–	·	·	·
Oc1ccc(-c2n[nH]c(=S)n2Cc2ccco2)cc1	·	–	–	–
